The panel holds about 83,000 compounds, 20% with a hit somewhere; the sample as a whole holds those more often.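 Cells were grown in 96-well plates and exposed to the test compound at a single concentration for 48 hours; results are reported as percent growth, with values below 10 considered active.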 A number with no mark means an inactive call. Active and inactive are the calls of the source.

For this assay, the system named is SNB-19 CNS. Kind of assay: NCI-60 one-dose screen, 48 h (100 = growth as untreated, 0 = no growth, -100 = all killed). The following applies: 10 µM unless noted. As to the method: Growth inhibition of the SNB-19 human tumor cell line is measured as a screen for anti-cancer activity. Cells are grown in 96 well plates and exposed to the test compound for 48 hours. Compounds are tested at a single concentration, which is 10^-5 M for most compounds. The reported endpoint is percent growth (GI% or GIPRCNT), where numbers from 0 - 100% represent growth inhibition, and numbers from -100% - 0 represent cell death. For example, a value of 40 represents 60% growth inhibition. A value of 0 means no net growth occurred over the course of the experiment. A value of -40 indicates 40% of cells at the beginning of the experiment died by the end of the experiment. A value of -100 means all cells are dead at the end of the experiment.
NCI-60 Human Tumor Cell Lines Screen was performed using the standard one-dose NCI protocol, which is described in more detail at https://dtp.cancer.gov/discovery_development/nci-60/default.htm.
Compounds with GIPRCNT values below 10 were considered active. Activity score was based on GIPRCNT using the following formula: […]
Score is 0 for GIPRCNT values of 100 or above, 50 for GIPRCNT values of 0, and 100 for GIPRCNT values of -100.
Regarding `O=C(Nc1cccc(-n2cc(-c3ccncc3)c(-c3ccc(Cl)c(O)c3)n2)c1)Nc1ccc(Cl)c(Cl)c1`, the growth is 30.3%.
Turning to `Fc1ccc(CNCCNc2ncnc3c2cnn3-c2ccccc2)cc1`, the growth was 94.1%.
On to `COc1ccccc1CNCCCN1C(=O)c2ccc3c4c(ccc(c24)C1=O)C(=O)N(CCCNCCCCNCCCN)C3=O`, for which the growth is -31.1% (active).
Turning to `CC(C)(C)n1cc(-c2ccnc(NCCCNS(=O)(=O)c3ccccc3)c2)c(-c2cccc(O)c2)n1`, the growth was 76%.
Turning to `CN(C)c1ncnc2c1ccn2C1OC(CO)C(O)C1O` (stereo not given), the growth was 73.8%.
For `Cc1nn(-c2ccc([N+](=O)[O-])cc2)c2ncnc(NCCc3ccccc3)c12`, the growth was 97.2%.
As to `C=C1CCC2C3(C)COC(c4c(OC)cccc4OC)OC3CCC2(C)C1C/C=C1/C(=O)OCC1O` (stereo not given), the growth is 77.3%.
Under `COc1cc(C2CC(c3ccc4c(c3)OCO4)=NN2C(C)=O)cc(OC)c1OC` (stereo not given) stands 47.6%.
Turning to `C=C1CCC2C(C)(CO)C(O)CCC2(C)C1C/C=C1/C(=O)OCC1O/C=C/c1ccccc1` (stereo not given), the growth is 95.3%.
On to `Cc1nc2cncc(C#Cc3cncc(C(=O)Nc4ccc(CN5CCN(C)CC5)c(C(F)(F)F)c4)c3)c2nc1C`, for which the growth was 49.7%.
On to `O=c1[nH]c(NCc2ccccc2)nc2nc(Nc3ccc(NC(=S)Nc4ccccc4)cc3)nc(-c3ccc(O)cc3O)c12`, for which the growth is 91.9%.
For `CCCCN(CCCC)c1ccc(C(=N)c2ccc(N(CCCC)CCCC)cc2)cc1`, the growth was -82.8% (active).
With `CC(=O)OC[C@]12CC[C@H]3[C@@H](C[C@H]4O[C@]45CC=CC(=O)[C@]35C)[C@]1(O)CC[C@@]2(O)[C@@](C)(O)C1CC(C)=C(C)C(=O)O1` (stereo not given in full), the growth was 5.89% (active).
Regarding `CC(O)CN1CCCCC1` (stereo not given), the growth is 100%.
For the compound `Clc1cccc(-c2cc(-c3ccc4c(c3)OCCO4)[nH]n2)c1`, the growth is 45.7% [25 µM].
`Cc1nc2ncccc2nc1Nc1ccc(S(=O)(=O)Nc2ccccn2)cc1`: the growth was 88.5%.
Under `CCOC(=O)C1C(=O)C=C(c2ccc(OC)cc2)CC1c1sc(N(C)Cc2ccccc2)nc1Cl` (stereo not given) stands 74.1%; under `COc1ccc(S(=O)(=O)Nc2cc(/C=C\c3cc(OC)c(OC)c(OC)c3)cc(OC)c2OC)cc1`, 57.7%; under `COc1ccc2c(c1)OC1=C(C(=O)OC1)C2c1cc(OC)c2c(c1)OCO2` (stereo not given), 29%.
Regarding `CC(C)CC1NC(C)(C)CO1` (stereo not given), the growth was 115%.
The value for `O=C(NS(=O)(=O)c1ccc2ccccc2c1)n1cc(-c2ccncc2)c(-c2ccc(Cl)c(O)c2)n1` was 109%; that for `COc1cc(NC(N)=NCCC(C)(C)Oc2ccc(C(F)(F)F)cc2)ncc1C#N` was 27.8%; that for `CN1CCN(Cc2ccc(NC(=O)c3nc4ccc5[nH]ncc5c4c4c3CCC4)cc2C(F)(F)F)CC1` was -76.7% (active).
Regarding `COc1cc2c(cc1OCCCN1CCN(CCCn3c4ccccc4c4ccccc43)CC1)N=C[C@@H]1CCCN1C2=O`, the growth is -49.8% (active).
Regarding `Cn1cc(-c2cnc3ccc(NC(=O)Nc4ccc(F)c(Br)c4)cc3n2)cn1`, the growth was 57.7%.
On to `O=c1[nH]c(Nc2ccc(S(=O)(=O)O)cc2)nc2nc(Nc3ccc(NC(=S)Nc4ccccc4)cc3)nc(-c3ccc(O)cc3O)c12`, for which the growth was 91.1%.
Under `Nc1nc(-c2ccccc2)c(CCCOc2ccc(NC(=O)CBr)cc2)c(=O)[nH]1` stands 91.1%.
As for `COc1ccc(CN2CCc3c(Sc4ccccc4)nc(N)nc3C2=O)c(OC)c1`, the growth is 82%.
For the compound `CCN(CC)c1ccc(N=O)cc1`, the growth is 93.1%.
With `CCCCCCN1CSC(=S)N(CCCCCC)C1`, the growth is 106%.
The value for `Fc1ccccc1-c1nc(-c2nc3cc(Cl)c(Cl)cc3[nH]2)c2ccccn12` was 93.1%; that for `CC(=O)Nc1ccc(S(=O)(=O)n2ccc(-c3ccc4c(c3)CCC(C)(C)O4)n2)cc1` was 73.3%.
In the case of `COc1ccc(/C=C2/C(=O)NC(SCC(=O)N3CCN(c4cc5c(cc4F)c(=O)c(C(=O)O)cn5C4CC4)CC3)=NC2N)cc1OC` (stereo not given), the growth is 102%.
Consider `CC(C)(C)c1[nH]nc2c1C(c1cc3ccccc3[nH]c1=O)Nc1cc(C(=O)Nc3ccc(Cl)cc3)ccc1N2` (stereo not given), for which the growth is 90.5%.
Under `Cc1cc(N/N=C/c2nc(-c3ccccc3)oc2C)c2cc(Cl)ccc2n1` stands -31.2% (active); under `FC(F)(F)c1cccc(-c2cn3c(ccc4ccccc43)n2)c1`, 100%.
For `S=C1CC(=S)NC(=S)N1`, the growth is 96.1%.
The value for `Cn1c2ccc(Br)cc2c2c3c(c4c5ccccc5[nH]c4c21)C(=O)N(O)C3=O` was -35.8% (active); that for `COc1ccc(CNCCCN2C(=O)c3ccc4c5c(ccc(c35)C2=O)C(=O)N(CCCNCCCCNCCCN)C4=O)c(OC)c1OC` was 28%.
For `O=C1CCCCC1(c1ccccc1)c1ccccc1`, the growth was 100%.

The values above are taken from PubChem BioAssay (NCI).
